Rows were chosen to be rich in hits. Some 3.1% of all compounds tested hit in one or more screens of this group.
EWS-Fli block = inhibitors of EWS/Fli oncoprotein transcriptional activity. A673 NR0B1-luciferase reporter, viability-normalised. 0.67% of 350,000 active. inhibition, % at 12.6 µM. AID 651661;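 active means mean inhibition of at least 50% after viability correction, with every replicate also passing that limit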;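 further: firefly luciferase signal divided by Alamar Blue viability fluorescence both relative to DMSO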
Env fusion inh = blocks HIV Env-driven cell-cell fusion; HeLa-JRFL Env/CEM21 cell fusion, luciferase; inhibition, % at 12.3 µM; 1.1% of 360,000 active; AID 651610;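 active means mean replicate inhibition score of at least 50 and every replicate individually at or above 50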;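 further: 0% = plate neutral controls and 100% = maraviroc near 300 nM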
miR-122 sensor = blocks miR-122 activity in Huh7 sensor cells; Huh7 miR-122 Renilla luciferase sensor, 48 h; neutral wells = 0, positive control = 100; activation (reporter increase), % at 12.5 µM; 0.3% of 340,000 active; AID 602342;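 active means mean replicate activation score at least 90 and every replicate individually at or above 90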;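 further: higher luciferase means less miR-122 activity so hits act as miR-122 inhibitors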
Statin myotox sup = suppressors of simvastatin-induced myotoxicity in C2C12 myotubes. ATP luminescence, 48 h; scaled: DMSO 0, geranylgeraniol control 100. 0.78% of 330,000 active. rescue of ATP level, % at 7.49 µM;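 active means mean ATP rescue above about 67%, or every replicate alone reaching that limit, limit read from the data, passing the limit was not always enough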;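 further: myotubes were challenged with 10 µM simvastatin during compound exposure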
INS-1E GSIS act = GLuc luminescence reporter in INS-1E cells, primary screen for activators of glucose-dependent secretion of insulin | 0.61% of 370,000 active | INS-1E GLuc reporter insulin secretion, 2-3 h | activation, % at 16.6 µM;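 active means lowest replicate activation of at least 40%, so every replicate reaches that level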;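 further: 0% = median of neutral control wells and 100% = median of IBMX positive control wells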
PAX8 reporter = PAX8 transcriptional activity inhibition; RMG-I TPO-luciferase reporter, SteadyGlo, 24 h; inhibition, % at 12.6 µM; 1.2% of 360,000 active;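 active means mean replicate inhibition at least 60% with every replicate also reaching 60%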;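 further: luciferase light reporting Pax8 driven TPO promoter activity; plate controls were median of neutral control wells for no effect and mitoxantrone controls for full effect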
Starred values were filed as active, the others as inactive; ! = not confirmed by another sample; [ ] = remark or other dose.

Results for CC1CCN(c2ncnc3c2cnn3Cc2ccc(Cl)cc2)CC1 ?
Env fusion inh: 38.0; miR-122 sensor: -0.5; Statin myotox sup: 171.7*; PAX8 reporter: -5.6

What do the screens show for `Cc1ccc(-c2nn(-c3ccccc3)cc2/C=C(\C#N)C(=O)NCc2ccccc2)cc1`?
Env fusion inh: -75.8; INS-1E GSIS act: 19.7; PAX8 reporter: -11.1

What do the screens show for `COc1ccc(C(=O)NCC(=O)N2CCN(c3ncccn3)CC2)cc1OC`?
EWS-Fli block: -11.9; Env fusion inh: 7.4; miR-122 sensor: -8.0; Statin myotox sup: 7.1; INS-1E GSIS act: 36.8; PAX8 reporter: -10.0

How did Cc1ccccc1-c1ccc([C@H]2[C@H]3CN(C(=O)Cc4ccccn4)CC(=O)N3[C@H]2CO)cc1 do in these assays?
EWS-Fli block: -0.2; INS-1E GSIS act: 2.2; PAX8 reporter: -11.4

Results for O=C(Nc1nc2ccc(F)cc2s1)c1ccccn1 ?
EWS-Fli block: 83.8*; Env fusion inh: 40.2; INS-1E GSIS act: 18.0; PAX8 reporter: 74.7*

What do the screens show for `Cc1ccc2c(c1)C(=O)N1[C@H]3c4cc(Cl)ccc4OC[C@@H]3[C@H](c3ccccc3)[C@]1(C)C(=O)N2`?
EWS-Fli block: 51.9*; Env fusion inh: -0.9; miR-122 sensor: -0.2; Statin myotox sup: -13.4; INS-1E GSIS act: -10.3; PAX8 reporter: 4.5

How did Cn1nc(C2CC2)cc1NC(=O)C1(C)CCN1C(=O)c1ccccc1CCc1ccccc1 (configuration not stated) do in these assays?
EWS-Fli block: 5.6; Env fusion inh: 64.1*; miR-122 sensor: -3.6; Statin myotox sup: 1.9; PAX8 reporter: 12.8

Results for O=C(CN(C1CCCCC1)S(=O)(=O)c1ccc(F)cc1)Nc1ccc2c(c1)OCO2 ?
Env fusion inh: -25.3; miR-122 sensor: 246.6*; Statin myotox sup: 22.0; PAX8 reporter: 7.1

Results for C[C@H](CO)N1C[C@H](C)[C@H](CN(C)Cc2ccccc2O)OCc2cn(nn2)CCCC1=O ?
EWS-Fli block: 3.4; miR-122 sensor: 0.7[16.7 µM]; Statin myotox sup: 12.9; INS-1E GSIS act: 0.6; PAX8 reporter: -21.7

What do the screens show for `O=C(O)C[C@@H]1CC[C@H](NC(=O)c2ccccc2F)[C@H](CO)O1`?
EWS-Fli block: -2.2; Env fusion inh: -11.5[16.7 µM]; Statin myotox sup: -1.5; INS-1E GSIS act: 6.9; PAX8 reporter: -27.3

How did Cc1cccc(C)c1-c1ccc(CN2C(CC(C)C)C(=O)N(Cc3cn(CC4CCCCC4)nn3)CCS2(=O)=O)cc1 (configuration not stated) do in these assays?
EWS-Fli block: -0.4; Env fusion inh: -10.9; miR-122 sensor: -14.8; Statin myotox sup: 15.3; INS-1E GSIS act: 6.4; PAX8 reporter: 70.5*

What do the screens show for `O=C(c1cc(-c2ccc(Cl)cc2Cl)on1)N1CCCC1`?
EWS-Fli block: 55.0*; Env fusion inh: -79.8; miR-122 sensor: -2.4; Statin myotox sup: 15.5; INS-1E GSIS act: 20.1; PAX8 reporter: -47.7

How did COc1ccc(NC(=O)c2cc([N+](=O)[O-])ccc2O)cc1 do in these assays?
EWS-Fli block: 72.8*; Env fusion inh: 83.2*; INS-1E GSIS act: 5.4; PAX8 reporter: 100.2*

What do the screens show for `O=C1O[C@@H](c2ccccc2)[C@@H](c2ccccc2)N2[C@@H](c3ccccc3OCCO)[C@]3(C(=O)Nc4ccc(C#CC5=CCCCC5)cc43)[C@@H](C(=O)N3CCCCCCC3)[C@H]12`?
EWS-Fli block: -5.2; Env fusion inh: -5.6[16.7 µM]; PAX8 reporter: -5.2

Results for COc1ccc(OC)c(S(=O)(=O)Nc2ccc3oc(C)c(C(C)=O)c3c2)c1 ?
EWS-Fli block: -10.4; Env fusion inh: 13.3; miR-122 sensor: 80.3; Statin myotox sup: 3.9; INS-1E GSIS act: -14.6; PAX8 reporter: 10.2

What do the screens show for `C[C@@H]1CN([C@H](C)CO)S(=O)(=O)c2ccc(C3=CCCCC3)cc2O[C@H]1CN(C)C(=O)C1CCCCC1`?
EWS-Fli block: 7.2; Env fusion inh: 29.2[16.7 µM]; miR-122 sensor: -2.0[16.7 µM]; Statin myotox sup: -50.6; INS-1E GSIS act: -8.6

How did O=C1CN(S(=O)(=O)Cc2ccccc2)C[C@@H]2[C@H](c3ccc(C#Cc4ccc(F)cc4)cc3)[C@@H](CO)N12 do in these assays?
EWS-Fli block: 8.9; INS-1E GSIS act: 8.5; PAX8 reporter: 12.2

How did O=C(C[C@H]1CC[C@H](NC(=O)c2ccc(F)cc2)[C@@H](CO)O1)NCc1ccncn1 do in these assays?
Statin myotox sup: -7.4; INS-1E GSIS act: -5.3

Results for CCN(CC)S(=O)(=O)c1cc(NS(=O)(=O)c2cccs2)ccc1C ?
EWS-Fli block: -0.3; Env fusion inh: inconclusive; miR-122 sensor: 37.4; Statin myotox sup: 4.9; PAX8 reporter: -18.0

What do the screens show for `CC(C)CN(C(=O)C1CC1)C1CCS(=O)(=O)C1` (configuration not stated)?
EWS-Fli block: -0.2; miR-122 sensor: 4.0; Statin myotox sup: 8.6; INS-1E GSIS act: 7.4; PAX8 reporter: 23.5

How did COC(=O)C[C@H]1CC[C@H](NS(=O)(=O)c2ccc(OC)cc2)[C@@H](CO)O1 do in these assays?
EWS-Fli block: -1.4; Env fusion inh: 8.3[16.7 µM]; Statin myotox sup: 1.7; INS-1E GSIS act: 4.4; PAX8 reporter: -2.4

How did CCCN(C)C[C@H]1OCCCC[C@H](C)Oc2ccc(NC(=O)Nc3ccc(C(F)(F)F)cc3)cc2C(=O)N([C@@H](C)CO)C[C@H]1C do in these assays?
EWS-Fli block: 1.2; Env fusion inh: 8.5[16.7 µM]; miR-122 sensor: 1.1[16.7 µM]; INS-1E GSIS act: 14.4; PAX8 reporter: 53.6

What do the screens show for `Cc1ccc(/C=C2\SC(=S)N(CCCC(=O)Nc3cc(C)on3)C2=O)cc1`?
Env fusion inh: 41.0; miR-122 sensor: -5.0; INS-1E GSIS act: 10.0; PAX8 reporter: 10.0

How did NC(=NCCCCCCN=C(N)/N=C(\N)Nc1ccc(Cl)cc1)/N=C(\N)Nc1ccc(Cl)cc1 do in these assays?
EWS-Fli block: 6.3; Env fusion inh: 2.4; miR-122 sensor: -6.9; Statin myotox sup: -240.1; INS-1E GSIS act: 9.2; PAX8 reporter: 98.0*!

Results for Cc1cc(C(=O)Nc2cccc3c2O[C@H](CN(C)Cc2ccccc2)[C@H](C)CN([C@H](C)CO)C3=O)n(C)n1 ?
EWS-Fli block: -7.1; Env fusion inh: 16.9[16.7 µM]; miR-122 sensor: 3.5[16.7 µM]; Statin myotox sup: 4.6; INS-1E GSIS act: 15.0; PAX8 reporter: 4.5

How did CC(=O)N1Cc2cc(C(=O)NCC(F)(F)F)nc(-c3cccc(-c4cccnc4)c3)c2[C@@H]1CCO do in these assays?
EWS-Fli block: 59.5*; Env fusion inh: -283.8[16.7 µM]; INS-1E GSIS act: 0.8; PAX8 reporter: 13.3

What do the screens show for `CC(=O)C1=C(N2CCCCC2)CCC1=O`?
miR-122 sensor: -9.2; Statin myotox sup: 95.5*; INS-1E GSIS act: 12.3

How did CCC(=O)N(C)C[C@@H]1Oc2ncc(-c3ccccc3F)cc2C(=O)N([C@@H](C)CO)C[C@@H]1C do in these assays?
EWS-Fli block: -16.6; Env fusion inh: -10.6[16.7 µM]; miR-122 sensor: -1.0[16.7 µM]; Statin myotox sup: 6.2; INS-1E GSIS act: 16.7

Results for Cc1ccccc1Nc1cc2ccccc2c(=O)[nH]1 ?
miR-122 sensor: 5.6

What do the screens show for `C[C@@H]1CN([C@H](C)CO)C(=O)c2cc(NS(=O)(=O)c3cn(C)cn3)ccc2O[C@@H](C)CCCCO[C@H]1CN(C)Cc1ccncc1`?
EWS-Fli block: -3.9; Env fusion inh: -2.2[16.7 µM]; miR-122 sensor: 2.3[16.7 µM]; INS-1E GSIS act: 22.1; PAX8 reporter: -4.1
